From PubChem BioAssay (NCATS)
Results filed as inconclusive are left out. Active and inactive are the calls of the source. Unless noted, calls come from the whole dose curve; as a rule, active = well fitted curve in the direction sought with a large enough effect; inconclusive = small, poorly fitted or top-dose-only effect, or another doubt; inactive = no such curve, though single readings can be large; an effect the other way counts as inactive or inconclusive.

What was measured:
[1] = S16 Schwann cell PMP22 intronic element beta-lactamase assay (AID 624044; calls by dose curve; note: nearly all actives have a fitted effect of over 15% in size)
Method in brief: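 Beta-lactamase reporter under a PMP22 intronic regulatory element in stable S16 rat Schwann cells; 24 h compound exposure. 460 nm blue signal normalized between DMSO (0%) and potassium clavulanate, with 535 nm FRET tracking viability; curves classed by r2 and response.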

7G8 = assay: qHTS profiling for inhibitors of Plasmodium falciparum proliferation (AID 504749); note: nearly all actives have a fitted effect of over 60% in size; conditions: P. falciparum in erythrocytes, SYBR Green DNA, 72 h; series mostly up to 12.8 µM
Method in brief: (§1)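 SYBR Green fluorescence (ex 485 nm, em 535 nm) reports parasite DNA after 72 h compound exposure of infected red cells at 0.3% parasitemia, 2.5% hematocrit; signal normalized to 0.29 uM artemisinin and vehicle wells.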

AA1029 = assay: as above; conditions: P. falciparum in erythrocytes, SYBR Green DNA, 72 h; series mostly up to 12.8 µM
Method in brief: as §1

ATS95 = assay: as above; conditions: P. falciparum in erythrocytes, SYBR Green DNA, 72 h; series mostly up to 12.8 µM
Method in brief: as §1

CP194 = assay: as above; conditions: P. falciparum in erythrocytes, SYBR Green DNA, 72 h; series mostly up to 12.8 µM
Method in brief: as §1

CP203 = assay: as above; conditions: P. falciparum in erythrocytes, SYBR Green DNA, 72 h; series mostly up to 12.8 µM
Method in brief: as §1

CP260 = assay: as above; conditions: P. falciparum in erythrocytes, SYBR Green DNA, 72 h; series mostly up to 12.8 µM
Method in brief: as §1

CP265 = assay: as above; conditions: P. falciparum in erythrocytes, SYBR Green DNA, 72 h; series mostly up to 12.8 µM
Method in brief: as §1

CP325 = assay: as above; conditions: P. falciparum in erythrocytes, SYBR Green DNA, 72 h; series mostly up to 12.8 µM
Method in brief: as §1

CP335 = assay: as above; conditions: P. falciparum in erythrocytes, SYBR Green DNA, 72 h; series mostly up to 12.8 µM
Method in brief: as §1

DFO2036 = assay: as above; conditions: P. falciparum in erythrocytes, SYBR Green DNA, 72 h; series mostly up to 12.8 µM
Method in brief: as §1

GB4 = assay: as above; conditions: P. falciparum in erythrocytes, SYBR Green DNA, 72 h; series mostly up to 12.8 µM
Method in brief: as §1

P94_40 = assay: as above; conditions: P. falciparum in erythrocytes, SYBR Green DNA, 72 h; series mostly up to 12.8 µM
Method in brief: as §1

TAB109 = assay: as above; conditions: P. falciparum in erythrocytes, SYBR Green DNA, 72 h; series mostly up to 12.8 µM
Method in brief: as §1

[2] = biological target: Cytochrome P450 1A2 (Homo sapiens) (UniProt P05177); assay: p450-cyp1a2 (AID 410; calls by dose curve; note: potency is the fitted concentration of half-maximal effect)
Method in brief: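 Read-out is luminescence from luciferin produced by CYP1A2 demethylation of Luciferin-ME (100uM, at Km). Detection reagent stopped the 60 min NADPH-dependent reaction; signals were normalized to 57 uM furafylline.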

[3] = biological target: Cytochrome P450 2D6 (Homo sapiens) (UniProt P10635); assay: qHTS Assay for Inhibitors and Substrates of Cytochrome P450 2D6 (AID 891); note: potency is the fitted concentration of half-maximal effect; nearly all actives have a fitted effect of over 60% in size
Method in brief: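 Luminescent read-out of luciferin formed by 5 nM human CYP2D6 demethylating 30 uM Luciferin-ME EGE (Km level) over 60 min at room temperature after NADPH regeneration addition. Data normalized to full inhibition by 1.43 uM quinidine.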

[4] = biological target: Cytochrome P450 3A4 (Homo sapiens) (UniProt P08684); assay: qHTS Assay for Activators of Cytochrome P450 3A4 (AID 885); note: nearly all actives have a fitted effect of over 65% in size
Method in brief: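 Activators are scored by enhanced luminescence from CYP3A4 conversion of luciferin-PPXE (25uM, equal to KM) to luciferin, after 60 min at RT with an NADPH-regenerating system.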

[5] = biological target: Cytochrome P450 2C9 (Homo sapiens) (UniProt P11712); assay: qHTS Assay for Inhibitors and Substrates of Cytochrome P450 2C9 (AID 883); note: potency is the fitted concentration of half-maximal effect; nearly all actives have a fitted effect of over 60% in size
Method in brief: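 Signal: luciferase luminescence reporting luciferin produced by CYP2C9. Conditions: 10nM enzyme, Luciferin-H 100uM at KM, 25mM KPO4, 37C, 60 min NADPH-driven reaction. Reference: 57uM sulphaphenazole as 100% inhibition.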

[6] = biological target: Cytochrome P450 2C19 (Homo sapiens) (UniProt P33261); assay: qHTS Assay for Inhibitors and Substrates of Cytochrome P450 2C19 (AID 899); note: nearly all actives have a fitted effect of over 60% in size; note: potency is the fitted concentration of half-maximal effect
Method in brief: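 Signal comes from luciferase acting on luciferin released by CYP2C19-mediated hydroxylation of Luciferin-H EGE, 10uM (KM). Assay mix: 5nM enzyme, 50mM KPO4; 60 min at 37C with NADPH regeneration. Data normalized against 57uM ketoconazole.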

[7] = biological target: Cytochrome P450 3A4 (Homo sapiens) (UniProt P08684); assay: qHTS Assay for Inhibitors and Substrates of Cytochrome P450 3A4 (AID 884); note: potency is the fitted concentration of half-maximal effect; nearly all actives have a fitted effect of over 50% in size
Method in brief: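 Luminescent readout of luciferin produced by CYP3A4 (20 nM) dealkylation of Luciferin-PPXE, 25 uM (its KM). NADPH-driven reaction ran 60 min at RT after 10 min compound preincubation; data scaled to 57 uM ketoconazole as 100% inhibition.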

Measured: Potency

Sequence of Cytochrome P450 3A4 (Homo sapiens) (P08684 whole entry, looked up): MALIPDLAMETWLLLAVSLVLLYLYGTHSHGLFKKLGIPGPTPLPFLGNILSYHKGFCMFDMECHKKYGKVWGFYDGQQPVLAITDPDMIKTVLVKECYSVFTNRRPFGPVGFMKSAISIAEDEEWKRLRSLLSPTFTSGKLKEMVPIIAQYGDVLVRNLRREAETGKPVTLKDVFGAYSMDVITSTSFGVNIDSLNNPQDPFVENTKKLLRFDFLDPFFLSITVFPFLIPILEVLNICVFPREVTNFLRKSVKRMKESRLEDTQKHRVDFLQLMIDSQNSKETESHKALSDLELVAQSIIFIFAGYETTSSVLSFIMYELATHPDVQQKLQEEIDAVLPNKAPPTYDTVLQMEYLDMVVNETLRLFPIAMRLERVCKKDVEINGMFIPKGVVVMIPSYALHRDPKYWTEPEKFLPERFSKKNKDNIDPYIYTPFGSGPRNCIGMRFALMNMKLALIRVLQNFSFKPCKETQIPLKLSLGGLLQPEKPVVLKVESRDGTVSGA
Sequence of Cytochrome P450 1A2 (Homo sapiens) (P05177 whole entry, looked up): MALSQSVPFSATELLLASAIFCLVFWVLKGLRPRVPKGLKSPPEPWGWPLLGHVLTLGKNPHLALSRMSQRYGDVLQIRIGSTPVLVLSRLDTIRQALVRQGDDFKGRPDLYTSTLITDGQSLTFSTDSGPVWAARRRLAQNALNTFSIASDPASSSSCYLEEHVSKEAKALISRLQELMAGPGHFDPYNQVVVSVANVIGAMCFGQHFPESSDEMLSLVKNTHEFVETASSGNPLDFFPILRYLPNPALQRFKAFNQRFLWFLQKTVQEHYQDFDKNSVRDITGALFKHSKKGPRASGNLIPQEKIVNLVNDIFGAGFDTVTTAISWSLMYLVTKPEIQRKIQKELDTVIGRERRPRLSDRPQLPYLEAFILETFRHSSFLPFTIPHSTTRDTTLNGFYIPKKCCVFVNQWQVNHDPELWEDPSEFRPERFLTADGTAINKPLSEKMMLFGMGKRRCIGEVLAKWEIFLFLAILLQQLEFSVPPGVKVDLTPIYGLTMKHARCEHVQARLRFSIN
Sequence of Cytochrome P450 2C19 (Homo sapiens) (P33261 whole entry, looked up): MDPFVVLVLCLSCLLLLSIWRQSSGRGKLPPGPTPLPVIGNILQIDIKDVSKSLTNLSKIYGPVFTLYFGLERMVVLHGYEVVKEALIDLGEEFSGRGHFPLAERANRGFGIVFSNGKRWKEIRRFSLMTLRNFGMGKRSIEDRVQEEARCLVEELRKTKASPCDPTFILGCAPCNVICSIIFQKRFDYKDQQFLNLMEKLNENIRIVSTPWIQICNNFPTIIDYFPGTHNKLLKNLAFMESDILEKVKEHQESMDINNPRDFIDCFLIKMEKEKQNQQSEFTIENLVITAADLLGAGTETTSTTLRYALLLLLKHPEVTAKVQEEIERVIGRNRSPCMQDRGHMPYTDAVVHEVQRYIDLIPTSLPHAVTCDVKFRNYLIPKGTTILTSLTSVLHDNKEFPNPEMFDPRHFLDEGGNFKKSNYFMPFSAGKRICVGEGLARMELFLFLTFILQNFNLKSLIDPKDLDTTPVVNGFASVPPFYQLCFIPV
Sequence of Cytochrome P450 2D6 (Homo sapiens) (P10635 whole entry, looked up): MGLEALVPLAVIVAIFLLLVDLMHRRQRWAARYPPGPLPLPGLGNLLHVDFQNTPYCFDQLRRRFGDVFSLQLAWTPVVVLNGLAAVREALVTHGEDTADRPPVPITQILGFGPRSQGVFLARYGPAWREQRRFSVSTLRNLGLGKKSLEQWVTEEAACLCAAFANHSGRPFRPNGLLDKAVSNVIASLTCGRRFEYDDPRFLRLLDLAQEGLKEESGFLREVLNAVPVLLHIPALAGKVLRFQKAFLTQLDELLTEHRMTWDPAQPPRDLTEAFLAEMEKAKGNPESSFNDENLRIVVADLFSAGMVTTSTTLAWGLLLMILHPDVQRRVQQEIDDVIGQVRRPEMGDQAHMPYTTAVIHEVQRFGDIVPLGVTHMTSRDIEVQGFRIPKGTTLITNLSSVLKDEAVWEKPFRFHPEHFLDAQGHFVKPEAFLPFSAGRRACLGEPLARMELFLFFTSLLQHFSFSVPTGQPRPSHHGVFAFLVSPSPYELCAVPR
Sequence of Cytochrome P450 2C9 (Homo sapiens) (P11712 whole entry, looked up): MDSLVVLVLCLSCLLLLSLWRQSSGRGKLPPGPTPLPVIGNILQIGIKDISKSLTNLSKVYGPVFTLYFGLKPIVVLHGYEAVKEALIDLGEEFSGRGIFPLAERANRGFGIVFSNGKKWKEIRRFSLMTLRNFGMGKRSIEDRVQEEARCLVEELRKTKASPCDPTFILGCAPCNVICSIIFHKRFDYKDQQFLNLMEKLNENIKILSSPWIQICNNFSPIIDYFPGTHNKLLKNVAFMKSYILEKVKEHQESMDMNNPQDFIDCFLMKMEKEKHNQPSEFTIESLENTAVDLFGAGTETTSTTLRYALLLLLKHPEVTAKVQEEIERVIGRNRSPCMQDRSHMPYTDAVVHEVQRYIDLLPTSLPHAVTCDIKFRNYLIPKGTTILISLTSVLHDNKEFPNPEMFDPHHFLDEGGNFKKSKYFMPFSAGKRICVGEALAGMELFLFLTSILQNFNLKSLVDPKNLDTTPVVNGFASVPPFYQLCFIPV

C[C@@H]1O[C@H](O[C@@H]2\C=C/C=C\C=C/C=C\C[C@H](C)OC(=O)/C=C\[C@H]3O[C@@H]3C[C@H](O)C[C@]3(O)C[C@@H](O)[C@@H](C(=O)O)[C@H](C2)O3)[C@@H](O)[C@H](N)[C@@H]1O (stereo in doubt)
not listed: [2] | [3] | [4] | [5] | [6] | [7]
inactive: all other assays above

c1ccc2c3c([nH]c2c1)[C@@H]1[C@H]2CC[C@H]([C@H]4CCCN[C@H]42)N1CC3
active: [2] 15.8 µM | [3] 7.94 µM

CNCCC=C1c2ccccc2C=Cc2ccccc21
inactive: [4]
active: [2] 6.31 µM | [3] 5.01 µM

CC(=O)C[C@H](c1ccc([N+](=O)[O-])cc1)c1c(O)c2ccccc2oc1=O
active: [5] 0.631 µM
not listed: [3] | [4] | [6] | [7]
inactive: all other assays above

C#C[C@@]1(O)CC[C@@H]2[C@@H]3CCC4=CC(=O)CC[C@@H]4[C@H]3CC[C@]21C
active: [6] 5.01 µM
inactive: [2]

CCCCC[C@H](O)/C=C\[C@H]1[C@H](C/C=C\CCCC(=O)O)[C@@H](O)C[C@H]1O (tested in a mixture with another compound)
not listed: [2] | [3] | [4] | [5] | [6] | [7]
inactive: all other assays above

O=C(c1cc(C(F)(F)F)cc(C(F)(F)F)c1)N1CCC[C@@]2(CCN(c3ccccn3)C2)C1
active: [2] 25.1 µM | [7] 3.98 µM
inactive: [4]

C[C@H](N)CCCC(C)(C)O
inactive: [2]

CN(C)CCO[C@@H](c1ccc(Cl)cc1)c1ccccn1
inactive: [2] | [6]

C[C@H](C(=O)O)c1cccc(Oc2ccccc2)c1
not listed: 7G8 | [3] | [4] | [5] | [6] | [7]
inactive: all other assays above

COc1ccc(OC)c([C@H](O)CNC(=O)CN)c1
not listed: [1] | [2] | [3] | [4] | [5] | [6] | [7]
inactive: all other assays above

Cc1ncc([N+](=O)[O-])n1C[C@H](O)CCl
not listed: DFO2036 | TAB109 | [2] | [3] | [4] | [5] | [6] | [7]
inactive: all other assays above

CC(=C(CCOP(=O)(O)O)SC(=O)c1ccccc1)N(C=O)Cc1cnc(C)nc1N
not listed: 7G8 | [2] | [3] | [4] | [5] | [6] | [7]
inactive: all other assays above

Cn1nnnc1SCC1=C(C(=O)O)N2C(=O)[C@@H](NC(=O)[C@@H](O)c3ccccc3)[C@@H]2SC1
not listed: 7G8 | [2] | [3] | [4] | [5] | [6] | [7]
inactive: all other assays above

O=C1O[C@@H]([C@@H](O)CO)[C@@H](O)[C@H]1O
not listed: DFO2036 | TAB109 | [2] | [3] | [4] | [5] | [6] | [7]
inactive: all other assays above

CN[C@H]1[C@@H](O)[C@@H](NC)[C@@H]2O[C@@]3(O)C(=O)C[C@@H](C)O[C@H]3O[C@H]2[C@H]1O
not listed: [1] | CP203 | [2] | [3] | [4] | [5] | [6] | [7]
inactive: all other assays above

CC(=O)OCC(=O)[C@@]12OC(C)(C)O[C@@H]1C[C@H]1[C@H]3C[C@H](F)C4=CC(=O)C=C[C@@]4(C)[C@]3(F)[C@H](O)C[C@@]12C
not listed: [1] | 7G8 | [2] | [3] | [4] | [5] | [6] | [7]
inactive: all other assays above
